LDHA inh = inhibitors of human lactate dehydrogenase A. P00338. purified LDHA, NADH/diaphorase-resazurin fluorescence; active compounds read low. activity change, % (values are at about 110 or 230 µM). 0.15% of 480,000 active. AID 1347041; in the data active = activity change below about -30%; inconclusive = mostly about -25% to -30%;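 note: plate controls were DMSO wells for no effect and wells without enzyme for full effect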
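Human LDH5 (2 nM) was incubated with 0.06 mM NADH and 0.2 mM pyruvate for 5 min at room temperature in Tris pH 7.4. Remaining NADH was coupled through diaphorase/resazurin, and resorufin fluorescence was read at 0 and 20 min.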
ATXN2 expr inh = reduces ATXN2 reporter expression in HEK-293 cells; 0.72% of 360,000 active; HEK-293 ATXN2-luciferase reporter, luminescence, 24 h; Potency, µM (series often up to 57 µM), inactives show at the top dose activity change, negative = inhibition, actives largely listed as inhibitors; note: potency is the fitted concentration of half-maximal effect; % is set by controls: 0 for no effect and ±100 for the full control effect; nearly all actives have a fitted effect of over 55% in size
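qHTS (up to 57 uM final) was run with 24 h compound exposure of reporter cells at 37 °C. Each well was multiplexed: SteadyGlo luminescence measured ATXN2-luciferase expression after a fluorogenic Gly-Phe-AFC viability readout (25 uM final).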
TGFb SMAD3 inh = blocks TGF-b signaling; HepG2 CAGA-GFP TGF-b/SMAD3 reporter, GFP fluorescence, 18 h; TGF-beta stimulated, 500 pg/mL final; Potency, µM (series often up to 46.1 µM), without a hit: top-dose activity, negative = inhibition, actives largely listed as inhibitors; 1.2% of 410,000 active; AID 588855; note: potency is the fitted concentration of half-maximal effect; % is set by controls: 0 for no effect and ±100 for the full control effect; nearly all actives have a fitted effect of over 65% in size
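Read-out: total well GFP (ex488/em500-530) summed from mean per-cell fluorescence. Cells: HEPG2 CAGA-GFP, 1% FBS DMEM, 18 h at 37 degrees C with 500 pg/mL final TGF-beta. Unstimulated wells served as the full-inhibition control; stimulated DMSO wells = 0%.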
mIDH1 inhibitor = human IDH1 R132H inhibition; Potency, µM (titrated, usually from 76.6 µM), inactives show top-dose activity change, negative = inhibition, usual class: inhibitors; IDH1-R132H enzyme, NADPH consumption, diaphorase/resazurin fluorescence; O75874; 0.093% of 390,000 active; note: potency is the fitted concentration of half-maximal effect; % is set by controls: 0 for no effect and ±100 for the full control effect; nearly all actives have a fitted effect of over 65% in size
Target sequence (O75874 whole entry R132H, stated change not applied): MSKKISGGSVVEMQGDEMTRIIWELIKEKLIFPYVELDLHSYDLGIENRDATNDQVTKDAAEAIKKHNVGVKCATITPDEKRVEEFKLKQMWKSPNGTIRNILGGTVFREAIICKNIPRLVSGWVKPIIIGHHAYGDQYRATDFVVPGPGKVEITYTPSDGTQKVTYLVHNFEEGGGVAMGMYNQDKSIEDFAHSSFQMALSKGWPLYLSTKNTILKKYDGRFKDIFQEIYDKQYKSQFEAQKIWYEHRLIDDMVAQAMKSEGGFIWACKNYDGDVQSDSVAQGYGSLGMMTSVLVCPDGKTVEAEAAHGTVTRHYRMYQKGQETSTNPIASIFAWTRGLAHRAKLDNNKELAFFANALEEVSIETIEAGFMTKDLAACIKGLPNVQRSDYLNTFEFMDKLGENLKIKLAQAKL
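IDH1-R132H (0.5 ug/mL dispensed) in pH 7.5 Tris buffer was preincubated 30 min with compound, then given a substrate mix of 0.016 mM NADPH and 2 mM alpha-KG for 80 min at room temperature; remaining NADPH was read by diaphorase/resazurin fluorescence.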
S2 tox = reduces viability in counter-screen for ATXN expression inhibitors; 0.49% of 400,000 active; S2 cells (HEK-293 line with an ATXN2-luciferase reporter) viability, CellTiter-Fluor protease fluorescence, 24 h; Potency, µM (titrated, usually from 56.7 µM), hits mostly cytotoxic; note: potency is the fitted concentration of half-maximal effect; nearly all actives have a fitted effect of over 40% in size
HepG2 viability = counter-screen for TGF-b inhibitors: cytotoxicity in HepG2 cells; AID 588856; 0.76% of 410,000 active; HepG2 CAGA-GFP viability, ATP luminescence, 18 h; Potency, µM (top dose mostly 46.1 µM), inactives show top-dose activity change, negative = cytotoxicity, most hits filed as cytotoxic; note: potency is the fitted concentration of half-maximal effect
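HepG2 CAGA-GFP cells (1000/well, DMEM with 1% FBS) received compound, then TGF-beta at 500 pg/mL final, and were incubated 18 hours at 37 degrees C. Viability was read by CellTiter-Glo luminescence. Media-only wells were set as complete cell-killing and DMSO as no toxicity.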
* = called active by the depositor; i = inactive; ? = inconclusive; · = no result given; [ ] = remark or other dose. Compounds with a hit are over-represented: about 2.2% of the library has one in this group of screens. Unless noted, calls come from the whole dose curve; as a rule, active = well fitted curve in the direction sought with a large enough effect; inconclusive = small, poorly fitted or top-dose-only effect, or another doubt; inactive = no such curve, though single readings can be large; an effect the other way counts as inactive or inconclusive.

SMILES	LDHA inh	ATXN2 expr inh	TGFb SMAD3 inh	mIDH1 inhibitor	S2 tox	HepG2 viability
C[C@H](CO)N1C[C@H](C)[C@H](CN(C)C(=O)Nc2cccc3ccccc23)Oc2c(NC(=O)c3ccc(-c4nccs4)cc3)cccc2C1=O	2	-18%	?	11%	i	1%
CC(C(N)=O)N1CC=C(c2c[nH]c3ccccc23)CC1 (stereo not drawn)	5	·	·	·	·	·
Cn1c(CCCC(=O)O)nc2cc(N(CCCl)CCCl)ccc21	·	?	·	·	i	·
CCCCNC(=O)CN1CC=C(c2ccc(O)cc2)CC1	18	·	·	·	·	·
NC(CCc1ccccc1)c1csc(NC(=O)Nc2ccccc2Oc2ccccc2)n1 (stereo not drawn)	-20	?	?	·	?	10µM*
O=c1[nH]c2ccccc2n1C1CCN(C(CCc2ccccc2)c2nnnn2-c2ccc3c(c2)OCCO3)CC1 (stereo not drawn)	-4	7.9µM*	?	·	·	-18%
C[C@]12CC[C@@H](O)CC1=CCC1C2CC[C@@]2(C)C1C[C@@H](F)[C@@H]2O (stereo partly drawn)	-10	5%	7%	4%	i	2%
CCOc1ccc(-c2cc(C)[n+](CCc3ccc(OC)c(OC)c3)c(-c3ccc(OCC)cc3)c2)cc1	-2	?	?	-10%	?	-35%
O=C1NCc2c1c1c3ccccc3[nH]c1c1[nH]c3ccccc3c21	-5	·	?	·	·	13µM*
CC[C@H]1CN2CCC1C[C@H]2[C@H](O)c1ccnc2ccc(OC)cc12 (stereo partly drawn)	-3	-3%	5%	3%	i	-16%
O=C1/C(=C\c2cc3c(cc2Br)OCO3)N2CCC1CC2	-14	3%	18%	0%	i	21%
Cc1ccccc1C(O)(c1ccccc1C)C1CN2CCC1CC2 (stereo not drawn)	1	·	·	·	·	·
CN1C(=O)C(=Cc2ccccc2OCc2ccccc2Cl)C(=O)N(C)C1=O	-45*	?	-7%	-4%	i	7%
CCOC(=O)[C@]12Cc3cc(C)ccc3[C@H]1N(Cc1ccccc1)C(=O)c1cc(F)c(F)cc12	0	18µM*	·	·	16µM*	·
C[C@@H]1CCC2[C@H](C)C(=O)O[C@@H]3O[C@]4(C)CCC1C23OO4 (stereo partly drawn)	7	·	·	·	·	·
CCOc1ccc(-n2c(-c3cccs3)nc3ccccc3c2=O)cc1	-15	?	2%	-1%	i	-9%
C1=NCCc2c1[nH]c1ccccc21	2	?	?	-6%	i	-36%
COC(=O)C1=C(c2ccc(C(C)=O)cc2)C[C@@H]2CC[C@H]1N2C(=O)NC1CC1	-1	4%	-3%	-13%	i	-14%
COC(=O)C1=Nc2ccccc2/C1=C\c1c(O)n(-c2ccc(OC)cc2)c(=O)[nH]c1=O	-43*	-12%	-28%	4%	i	-28%
C[C@]12CC[C@H](O)CC1=CCC1C2CC[C@@]2(C)C1C[C@@H](O)[C@@H]2O (stereo partly drawn)	-11	5%	13%	-2%	i	-1%
COc1ccc(OC)c(-n2c(O)c(/C=C3\C(C)=Nc4ccccc43)c(=O)[nH]c2=O)c1	-2	-11%	11%	1%	?	24%
CCCC[N+]12CCC(CC1)C(=C(c1ccccc1)c1ccccc1)C2	-106*	-15%	-9%	0%	i	-1%
COC12C(COC(N)=O)C3=C(C(=O)C(C)=C(N)C3=O)N1CC1C2N1C (stereo not drawn)	17	6.3µM*	-29%	0%	?	-66%
CCn1nc(/C=C/c2ccccc2)nc2c(=O)n(C)c(=O)nc1-2	50	?	0.4µM*	22%	·	0.89µM*
C=CCC1=C(C)C(OC(=O)C2C(C=C(C)C)C2(C)C)CC1=O (stereo not drawn)	·	?	·	·	40µM*	·
SMILES	LDHA inh	ATXN2 expr inh	TGFb SMAD3 inh	mIDH1 inhibitor	S2 tox	HepG2 viability
COC(=O)C1=Nc2ccccc2/C1=C\c1c(O)n(-c2ccc(Br)cc2)c(=O)[nH]c1=O	-67*	-20%	-1%	-3%	i	6%
CC(C)=CC1C(C(=O)OCc2cccc(Oc3ccccc3)c2)C1(C)C (stereo not drawn)	·	12%	·	·	i	·
CCn1nc(-c2cccs2)nc2c(=O)n(C)c(=O)nc1-2	31	6%	?	11%	i	0.35µM*
CCOC(=O)[C@]12Cc3cc(C)ccc3[C@H]1N(Cc1ccccc1)C(=O)c1ccccc12	-2	?	10µM*	-16%[38.3 µM]	?	-21%
CCOc1ccc(-c2nc(CSCC(=O)NCCc3ccc(OCC)c(OCC)c3)c(C)o2)cc1	3	20µM*	-17%	27%	32µM*	-16%
CCOC(=O)[C@]12Cc3cc(OC)ccc3[C@H]1N(Cc1ccccc1)C(=O)c1cc(F)c(F)cc12	-6	-15%	?	6%[38.3 µM]	i	-8%
C[C@@H]1CC[C@@]2(OC1)O[C@H]1C[C@H]3[C@@H]4CC=C5C[C@@H](O[C@@H]6O[C@H](CO)[C@@H](O[C@@H]7O[C@@H](C)[C@H](O)[C@@H](O)[C@@H]7O)[C@H](O)[C@@H]6O[C@@H]6O[C@@H](C)[C@H](O)[C@@H](O)[C@@H]6O)CC[C@]5(C)[C@@H]4CC[C@]3(C)[C@@H]1[C@H]2C	·	12µM*	·	·	·	·
C[C@H]1CC[C@@H]2[C@@H](C)[C@H]3C(CC4C5CC=C6CC(O[C@@H]7O[C@H](CO)C(O[C@@H]8O[C@@H](C)[C@H](O)[C@@H](O)[C@H]8O)[C@H](O)[C@H]7O[C@@H]7O[C@@H](C)[C@H](O)[C@@H](O)[C@H]7O)CC[C@]6(C)C5CC[C@@]43C)N2C1 (stereo partly drawn)	·	·	14µM*	·	·	20µM*
CN1C(=O)C(=Cc2ccccc2OCc2ccc(C(=O)O)cc2)C(=O)N(C)C1=O	-35*	15%	-18%	12%	i	-11%
O=S(=O)(c1ccc(F)cc1)N1CCCCC1c1cccnc1 (stereo not drawn)	-3	-4%	2%	1%	i	5%
COc1cccc(OC)c1C1=NCC(=O)Nc2c1oc1ccc(Br)cc21	-3	0%	16µM*	-2%	?	-20%
CN[C@]1(c2ccccc2Cl)CCCCC1=O	·	·	·	·	i	·
C=CCN1C(=O)C2(C(C(=O)OC)=C(N)Oc3c2c(=O)oc2ccccc32)c2ccccc21 (stereo not drawn)	1	·	5%	·	·	5%

Source: PubChem BioAssay
